From PubChem BioAssay AID504648 (National Center for Advancing Translational Sciences (NCATS), 2011) come the findings set out here.

Screen size: about 390,000 compounds; about 610 (0.16%) were called active. Inconclusive results (about 4%) are left out. The list comes from a sample in which actives are over-represented; it also holds similar structures and randomly drawn compounds. Values without a mark were called inactive. The call rests on the fitted dose curve; in most records, active means well fitted inhibition curve with a large enough effect; inconclusive means small, poorly fitted or top-dose-only effect, or effect the other way, or another doubt; inactive means no such curve, though single readings can be large or run the other way.
On the % scale 0 is the no-effect control and ±100 the full control effect; potency means the concentration at half of the fitted maximal effect.

The nature of the experiment: Nrf2 qHTS screen for inhibitors: counterscreen for cytotoxicity. As to conditions: A549 ARE-Fluc cells, CellTiter-Fluor viability, 18-24 h; series mostly up to 46 µM; activity change, negative = cytotoxicity: at the top concentration. The source says: NIH Molecular Libraries Probe Production Network [MLPCN]
NIH Chemical Genomics Center [NCGC]
Assay Provider: Shyam Biswal, Johns Hopkins University
Nrf2 is a transcription factor that maintains cellular redox homoestasis and protects cells from xenobiotics. Nrf2 binds to the antioxidant response element (ARE) to induce gene expression of a broad spectrum of genes that encode for antioxidants. […] Finding a small molecule that act as an inhibitor of Nrf2 function would represent a novel therapeutic target that could lead to improvement in survival of patients undergoing chemo- and/or radio- therapy.
So here we implemented a counterscreen to weed out the cytotoxic compounds.
1. Shibata, T., et al., Genetic Alteration of Keap1 Confers Constitutive Nrf2 Activation and Resistance to Chemotherapy in Gallbladder Cancer. Gastroenterology, 2008.
2. Sjoblom, T., et al., The consensus coding sequences of human breast and colorectal cancers. Science, 2006. 314(5797): p. 268-74.
NCGC Assay Protocol Summary:
A concentration-response assay was performed with A549 ARE_Fluc cells which are suspended in 5% FBS OPTI-MEM. Five uL were dispensed into 1536-well white TC-treated plate using the Kalypsys dispenser to achieve a density of 5000 cells/well in all columns except column 1. The plate is incubated at 37deg C at 5% CO2 for 2 hours before 23 nL of compounds are added with the Kalypsys pin tool equipped with a 1,536-pin array containing 10-nL slotted pins (FP1S10, 0.457-mm diameter, 50.8 mm long; V&P Scientific). The control compounds Budesonide and Staurosporine are both added at a concentration of 2mM and Budesonide is also added as a 1:10 titration, starting at 200uM, to achieve dose-response. After an 18-24 hour incubation at 37deg C at 5% CO2, 5ul of medium is added to column 1. Afterwards 1ul of 5x of CellTiter-Fluor (Promega) is added to every well. The plate is then incubated at 37deg C at 5% CO2 for 30 minutes before they are read on the ViewLux (Perkin Elmer) for a fluorescent read Ex=405(10)/Em=525(10) for a 3 second exposure, 2x binning, and high gain. Then 3 uL of 3x BugLite is dispensed into all wells and the plate is incubated at ambient room temperature for 15 minutes. Afterwards another ViewLux read is performed using the clear filter to get a luminescent read with the settings of 40 second exposure, 2x binning, and high gain. Cytotoxicity is assessed through the first fluorescent read and then biochemical activity against Nrf2 is measured in the luminescent read.
A general note: In qHTS, concentration-response curves come from the screen itself.
Take `CCC(C)(O)C(=O)OC1C(=O)OC2CC3C(C)=CC(=O)C(O)C3(C)C3C4(O)OCC23C1C(C)C4O` (stereo not given): the Potency was 5.8 µM (active).
`Cc1ccc(Cn2nnnc2CN2CCC(n3nnc4ccccc43)CC2)cc1`: the “activity change, negative = cytotoxicity” value was -13.9%.
Consider `COc1cc([C@@H]2c3cc4c(cc3[C@H](OC(C)=O)[C@H]3COC(=O)[C@H]23)OCO4)cc(OC)c1OC`, for which the “activity change, negative = cytotoxicity” value was -4.1%.
`CC(=O)OC1C2(CC3N4C(=O)C5(CO)SSC4(CC31O)C(=O)N5C)OC(C)C(C)(C)C2=O` (stereo not given): the Potency is 7.31 µM (active).
Turning to `CCN(CC)c1ccc([N+](=O)[O-])c2cccnc12`, the “activity change, negative = cytotoxicity” value is -17.6%.
Same read-out and setting: under `c1ccc(CC2CCCCN2)cc1` (stereo not given) stands -2.1%; under `CCN(CC)C(=O)c1ccc(NC(=O)c2sccc2-c2ccccc2)cc1`, 4.65%.
As for `CC(C)(C)c1ccc(CN2C(=O)CN=C(c3ccccc3)c3ccccc32)cc1`, the Potency was 25.9 µM (active).
Turning to `O=P1(Oc2ccccc2)CC(O)C(O)C(COCc2ccccc2)O1` (stereo not given), the “activity change, negative = cytotoxicity” value was -0.0059%.
Same read-out and setting: under `CO[C@H]1[C@@H](O)[C@@H](C)O[C@H](O[C@H]2[C@H](Oc3cccc4c(O)c5c(=O)oc6ccc(C)c7c(=O)oc(c34)c5c67)O[C@H](C)[C@H](O)[C@@H]2O)[C@@H]1O` stands -11.9%.
Turning to `CC(c1ccccc1)(c1ccccc1)c1ccncc1`, the “activity change, negative = cytotoxicity” value is 8.35%.
Consider `S=P(c1ccccc1)(c1ccccc1)c1c(-c2ccccc2)[nH]c2ccccc12`, for which the “activity change, negative = cytotoxicity” value was -15.8%.
`COC(=O)C1=C(c2cc3ccccc3o2)C[C@@H]2CC[C@H]1N2C(=O)NC1CCCCC1`: the “activity change, negative = cytotoxicity” value is -2.75%.
Still for that read-out and setting: for `Cc1ccc(-n2c(/C=C/c3cccc(C(F)(F)F)c3)nc3ccccc3c2=O)cc1` the value was -0.777%.
`O=Cc1cn(Cc2ccc(F)cc2Cl)c2ccccc12`: the “activity change, negative = cytotoxicity” value is 0.05%.
Turning to `CN1CCN(c2cc(N3CCNCC3)ccc2[N+](=O)[O-])CC1`, the Potency is 16.4 µM (active).
Still for that read-out and setting: under `CC1=CC(=Cc2sc3ccccc3[n+]2C)C=C(C)O1` stands 2.59 µM (active).
As to `CN(c1ccccc1)c1ccc([N+](=O)[O-])c2nonc12`, the Potency was 20.6 µM (active).
In the case of `CCN1CCN(c2ccc([N+](=O)[O-])cc2C#N)CC1`, the “activity change, negative = cytotoxicity” value is -0.62%.
Take `COc1cccc(-c2nc3ccc(N4CCN(C)CC4)cc3[nH]2)c1`: the “activity change, negative = cytotoxicity” value is -4.58%.
Take `CC(Cc1ccccc1)NCCC(c1ccccc1)c1ccccc1` (stereo not given): the “activity change, negative = cytotoxicity” value is -4.79%.
On the same count and under the same terms, under `O=C(O)c1cc[c]([Sb](=[O])([OH])[OH])cc1[N+](=O)[O-]` stands 6.48%; under `Cc1ccc(NC(=O)N(Cc2ccc3c(c2)OCO3)C2CCN(Cc3ccccc3)CC2)cc1F`, -4.53%.
For the compound `Cc1cccc(OP(=O)(Oc2cccc(C)c2)OC(c2ccccc2)C(F)(F)F)c1` (stereo not given), the “activity change, negative = cytotoxicity” value is 13.4%.
Still for that read-out and setting: under `O=C1CC(=O)N(Cc2ccccc2)C(=O)N1CCCCCCN1C(=O)CC(=O)N(Cc2ccccc2)C1=O` stands 1.06%; under `Cc1ccc(C(C)C)c(OCC(=O)N2CCN(CC(=O)N3CCOCC3)CC2)c1`, -1.23%; under `CCCCCCCCCCCCn1ccc(=N)cc1`, -16.4%.
As for `CSc1nc2ccc(C)cc2c(=O)n1-c1cccnc1`, the “activity change, negative = cytotoxicity” value was -2.75%.
Still for that read-out and setting: for `CC(C)(C)[C@]1(O)C[C@@H]2OC(=O)C[C@@]23C(=O)O[C@@H]2OC(=O)[C@H](O)[C@]213` the value was 2.45%; for `CC(C)c1ccc(-n2c(O)c(/C=N/N3CCOCC3)c(=O)[nH]c2=S)cc1`, 0.295%.
